Test results as given in PubChem BioAssay AID588405 (Sanford-Burnham Center for Chemical Genomics, 2011).
Where “and” joins values, the source holds several entries; their conditions need not be identical. Identical values can stand only once. In all, about 360,000 compounds went through this assay and about 6,200 (1.7%) were called active. The sample as a whole holds a higher share of actives than the screen did. Unmarked numbers belong to inactive results.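 Rule for the calls: active = inhibition of at least 50% at 20 µM; inactive = the rest.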

Test: Peg3 promoter-driven luciferase inhibitors, primary screen, cell-based, HeLa, luciferase luminescence (AID 588405)
Details: HeLa PEG-Prom luciferase reporter, overnight, at 20 µM, active compounds read high

| Compound | inhibition |
| --- | --- |
| CCOC(=O)c1c(C)c(C(=O)N2CCC3(CC2)OCCO3)c(C)n1CC | 13.1% |
| CCC(C)(O)C(=O)OC1C(=O)OC2CC3C(C)=CC(=O)C(O)C3(C)C3C4(O)OCC23C1C(C)C4O (stereo not given) | 100% (active) |
| COc1cc(-n2c(=S)[nH]c3ccc(C)cc3c2=O)c(Cl)cc1Cl | 30.3% |
| COC(=O)C1=C(c2ccc(Cl)c(C(F)(F)F)c2)C[C@@H]2CC[C@H]1N2C(=O)NC1CC1 | -0.39% |
| COc1ccccc1NC(=O)N1C[C@@H]2C[C@@H](C1)c1cccc(=O)n1C2 | -1.31% |
| COC1C(O)C(C)OC(OC2CCC3(C=O)C(CCC4C3CCC3(C)C(C5=CC(=O)OC5)CCC43O)C2)C1O (stereo not given) | 105% (active) |
| COP(=O)(OC)C(NC(=O)c1ccc(C)cc1)C(Cl)(Cl)Cl (stereo not given) | -13.6% |
| CC12CCC(O)CC1CCC1C2CCC2(C)C(C(=O)CC(O)C(F)(F)F)CCC12 (stereo not given) | -18.9% |
| O=C1NCN(c2ccccc2)C12CCN(C(c1cccs1)c1nnnn1C1CCCCC1)CC2 (stereo not given) | 22% |
| COC(=O)C1=C(c2ccc3ccccc3c2)C[C@@H]2CC[C@H]1N2C(=O)NCCO | -5.4% |
| CC(CC(C#N)(c1ccccc1)c1ccccc1)N1CCCCC1 (stereo not given) | -0.65% |
| CC1=C(C(=O)Nc2ccccc2)S(=O)(=O)CCO1 | 9.24% |
| CCCOC(=O)C1C2c3ccccc3C(c3ccccc32)C1C(=O)O (stereo not given) | 12.7% |
| Cc1ccc(C)c(NC2=NCCCS2)c1 | 4.99% |
| O=C1NC(=O)N(CCc2ccc(F)cc2)C(=O)/C1=C/C=C/c1ccccc1 | 90.6% (active) |
| CNCC(O)c1cc(F)c(OCc2ccccc2)c(OCc2ccccc2)c1F (stereo not given) | 100% (active) |
| COc1cccc(C(c2nnnn2-c2ccc3c(c2)OCCO3)N2CCC3(CC2)C(=O)NCN3c2ccccc2)c1OC (stereo not given) | 45.9% |
| N#CC1=C(N)Oc2c(c(=O)oc3ccccc23)C1c1ccccc1OC(=O)c1cccs1 (stereo not given) | 19.6% |
| CC(C)CN1Cc2cc(N3CCCCC3)ccc2-n2nncc2C1 | -1.02% |
| OC1/C(=C/c2ccc(C(F)(F)F)cc2)N2CCC1CC2 (stereo not given) | -51.4% |
| O=C(NC(=S)N1C[C@H]2C[C@H](C1)c1cccc(=O)n1C2)c1ccc(F)cc1 | 10.8% |
| O=[N+]([O-])c1ccc(C2C3C(c4ccccc4)=NC4(CCCCC4)N32)cc1 (stereo not given) | 23.4% |
| C[C@]12CC[C@H](O)C[C@H]1CC[C@@H]1C2CC[C@]2(C)[C@@H](C3=CC(=O)OC3)[C@@H](O)C[C@]12O (stereo not given in full) | 112% (active) |
| CCOc1ccc(CN(CCCl)CCCl)cc1C(=O)OC | 21.9% |
| CCCCCCCCCCCCn1ccc(=N)cc1 | 72.5% (active) |
| c1cc2c(cc1C1OCC3C(c4ccc5c(c4)OCO5)OCC13)OCO2 (stereo not given) | -66.8% |
| Nc1ccc([N+](=O)[O-])cc1 | -3.82% |

| Compound | inhibition |
| --- | --- |
| CN(C)CC1Oc2ccccc2OC1(O)c1ccccc1 (stereo not given) | 103% (active) |
| CC(=O)c1ccc(OC(NC(=O)Cc2ccccc2)C(Cl)(Cl)Cl)cc1 (stereo not given) | -5.19% |
| COc1cc(OC)cc(C2(C#N)CCN(C)CC2)c1 | 16.1% |
| CC(=CCOc1ccc2ccc(=O)oc2c1)C1=CC(=O)C(C)(C)O1 | 62.4% (active) |
| CC1C(=O)OC2CCN3CC=C(COC(=O)C(C)(O)C1(C)O)C23 (stereo not given) | -0.84% |
| O=C1NC(=O)N(c2ccc(F)cc2)C(=O)/C1=C/c1ccc2c(c1)CCCN2Cc1ccccc1 | 12.7% |
| CC1(C)Cc2c(C#N)c(N3CCNCC3)nc(-c3ccco3)c2CS1 | 78.3% (active) |
| C[C@]12CCC3C(CC[C@H]4[C@H](O)[C@H](O)CC[C@]34C)C1CC[C@@H]2O (stereo not given in full) | 0.2% |
| C=CCn1c(O)c(/C=N/N2CCOCC2)c(=O)[nH]c1=S | -0.23% |
| CCOc1ccc(-c2cc(C)[n+](CCN(CC)CC)c(-c3ccc(OCC)cc3)c2)cc1 | 53.3% (active) |
| CN(C)C(=O)Oc1cc(OC(=O)N(C)C)cc(C(O)CNC(C)(C)C)c1 (stereo not given) | 4.25% and -0.27% |
| CCN1CCN(Cc2cc(OC)c3c(c2)OCO3)CC1 | 14.7% |
| CCN1C(=O)NC(=O)C2(CCCC2)C1=O | -7.97% |
| Fc1ccc(C2N3CCCN23)cc1 (stereo not given) | 2.08% |
| CN1CCC(N(C)Cc2cccnc2)CC1 | -0.72% |
| COc1ccc(N=Cc2c(O)n(C)c(=O)[nH]c2=O)cc1 | -20.6% |
| O=C(O)CCn1cc(C=C2C(=O)NC(=S)NC2=O)c(-c2cccc(Br)c2)n1 | -1.73% |
| O=C1C2(Cl)C3(Cl)C4(Cl)C(Cl)(Cl)C5(Cl)C3(Cl)C1(Cl)C5(Cl)C24Cl (stereo not given) | 86.1% (active) |
| CC(Cc1ccccc1)NCCC(c1ccccc1)c1ccccc1 (stereo not given) | 69.5% (active) |
| COc1ccc(NC(=O)N2Cc3ccccc3-n3nncc3C2)cc1 | 7.2% |
| Cc1ccc(Cn2nnnc2CN2CCC(n3nnc4ccccc43)CC2)cc1 | 16.7% |
| CCN1CCN(c2ccc([N+](=O)[O-])cc2C#N)CC1 | 13.3% |
| O=c1[nH]c2ccccc2n1C1CCN(C(c2ccnc3ccccc23)c2nnnn2Cc2ccccc2)CC1 (stereo not given) | 60.1% (active) |
| CN1CCN(Cc2ccccc2C(F)(F)F)CC1 | -6.7% |
| CC(C)n1c(=O)c(C=Nc2ccc(Br)cc2)c(O)n(Cc2ccco2)c1=O | 8.27% |
| Cc1cc2ccccn2c1C(C[N+](=O)[O-])c1c(F)cccc1Cl (stereo not given) | 38.7% |
| CC(=O)OC1C2(CC3N4C(=O)C5(CO)SSC4(CC31O)C(=O)N5C)OC(C)C(C)(C)C2=O (stereo not given) | 99.3% (active) |

| Compound | inhibition |
| --- | --- |
| CC1CC=CCC12C(=O)NC(=S)NC2=O (stereo not given) | 4.94% |
| CCN(CC)C(=O)c1ccc(NC(=O)c2cc(-n3cnnc3)ccc2Cl)cc1 | 5.1% |
| CCN1c2nc3c(C)cccn3c(=O)c2CC2(C(=O)N(C)C(=O)N(C)C2=O)C1C (stereo not given) | 4.11% |
| CCc1cccc2c(C#N)cn(CC(=O)N3CCOCC3)c12 | 16.4% |
| O=C(CSC1c2ccccc2-c2ccccc21)N/N=C/c1ccccc1 | 28.7% |
| CSCCC(c1nnnn1C(C)(C)C)N1CCC(n2c(=O)[nH]c3ccccc32)CC1 (stereo not given) | 17.6% |
| COc1ccc(C(=O)CC2C(=O)N(C)C(=O)N(C)C2=O)cc1 | 13.1% |
| Cc1cc(OCc2cc(C(=O)O)oc2C)c2c3c(c(=O)oc2c1)CCCC3 | 0.36% |
| CN(C)c1nc(N(C)C)nc(N(C#N)CCCl)n1 | -5.34% |
| C[C@H]1CN([C@@H](C)CO)C(=O)CCCn2nncc2CO[C@H]1CN(C)C(=O)Oc1cccc2ccccc12 | 9.28% |
| CC1=C2C(=O)C3C(CC=C4CC(OC5OC(O)C(O)C(O)C5CO)CCC43C)C2CCC12OC1CC(C)CNC1C2C (stereo not given) | -7.24% |
| CC1C2Cn3c(nc4ccccc43)C1N(C)O2 (stereo not given) | -2.57% |
| COC(=O)[C@@H]1C(OC(=O)c2ccccc2)CC2CCC1N2C (stereo not given in full) | -10.5% |
| c1ccc(N2Cc3ccccc3-n3nncc3C2)nc1 | -7.56% |
| COC(=O)C1=C(c2ccc(F)cc2OCc2ccccc2)C[C@@H]2CC[C@H]1N2C(=O)NCc1ccc(C(C)(C)C)cc1 | 14.9% |
| CC1([N+](=O)[O-])COP(=O)(Nc2ccc(F)cc2)OC1 (stereo not given) | 3.6% |
| O=c1[nH]c2ccccc2n1C1CCN(C(c2ccccc2)c2nnnn2Cc2ccccc2)CC1 (stereo not given) | 71% (active) |
| CC(=O)Nc1ccccc1C(=O)OCC(=O)c1cccc2ccccc12 | -26.1% |
| O=C(OCCN1CCOCC1)C1(c2ccccc2)CCCC1 | 6.31% |
| O=P(OC1=CCCCC1)(c1ccccc1)c1ccccc1 | 8.64% |
| COc1ccc(-n2nnnc2C(c2cccc3ccccc23)N2CCC(n3c(=O)[nH]c4ccccc43)CC2)cc1 (stereo not given) | 50.2% (active) |
| COc1ccccc1N=C1SCCCN1C | 4.44% |
| CC(C)N(CC#CCC1(O)c2ccccc2-c2ccccc21)C(C)C | -15.7% |
| Cc1cc(-c2ccc(N)c(C)c2)ccc1N | -45.4% |
| O=C(C1CC(=O)N(C2CCCC2)C1)N1CCC2(CC1)OCCO2 (stereo not given) | -6.37% |
| CCCCCn1c(=O)c(C(=O)NCc2ccccn2)c(O)c2ccccc21 | 15.5% |
